Source: PubChem BioAssay (National Center for Advancing Translational Sciences (NCATS))
CHX counter = affects cycloheximide protein synthesis inhibition readout, counter-screen | cell reporter, cycloheximide protein synthesis inhibition counterscreen | max response, % | AID 2314 | 300,000 tested, 12% active; in the data active = max response mostly above about 13%, no sharp cut-off; inactive = mostly below about 14%; also: read at 38.3 µM for the half of the compounds with a filed dose
Pf growth 96h = P. falciparum growth inhibition at 96 hours; Potency, µM (highest dose often 28.7 µM), actives largely listed as inhibitors; 320,000 tested, 6.9% active; P. falciparum luciferase reporter growth, 96 h
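P. falciparum expressing integrated firefly luciferase, in erythrocytes at 2% hematocrit, 0.05% parasitemia, incubated with compounds 96 h at 37 C, 5% CO2. Growth inhibition read as loss of luminescence; two-generation exposure targets delayed-death apicoplast inhibitors.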
Shiga toxin inh = inhibitors of Shiga toxin in Vero cells. Vero cells, Shiga toxin protein synthesis inhibition reporter. inhibition, % at 38.7 µM. 290,000 tested, 9.2% active. AID 2315; in the data active = inhibition mostly above about 28%, no sharp cut-off; inactive = mostly below about 43%
Pf growth 48h = inhibits P. falciparum growth in the first generation, 48 h; P. falciparum luciferase growth in erythrocytes, 48 h; Potency, µM (doses to about 28.7 µM), most hits filed as inhibitors; 310,000 tested, 5.9% active
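Compounds are pin-transferred into medium, infected erythrocytes (2% hematocrit, 0.1% parasitemia final) are added, and plates sit one parasite generation at 37 C in 5% CO2. Detection reagent is then added and luminescence measured.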
Each line names hits and unclear results; the compound was inactive in the other large screens. Shown are actives, neighbours in structure and some others; about 21% of the full set was active somewhere. Unless noted, calls follow the shape of the dose curve; as a rule, active = well fitted inhibition curve with a large enough effect; inconclusive = small, poorly fitted or top-dose-only effect, or another doubt; inactive = no such curve, though single readings can be large or run the other way.

CCOC(=O)C1=C(CNCCc2ccc(Cl)cc2)NC(=O)NC1c1ccc2c(c1)OCO2 (stereo not drawn)	Pf growth 48h 7.4µM (no result: Pf growth 96h)
N=c1ccn(Cc2ccccc2Cl)cc1	Pf growth 48h 4.7µM (no result: Pf growth 96h)
COc1ccc(/C=C(/NC(=O)c2ccccc2)C(=O)N2CCC(C)CC2)cc1	Pf growth 48h inconclusive
O=C(Nc1nccs1)c1ccc(-c2ccc(Cl)cc2)o1	CHX counter 51.0, Shiga toxin inh 94.1, Pf growth 48h inconclusive
Cn1c(=O)c2c(nc(CN3CCc4ccccc4C3)n2Cc2ccccc2)n(C)c1=O	Pf growth 96h 12µM, Pf growth 48h 13µM
O=C(CNC(=O)c1ccc2c(c1)OCO2)N/N=C/c1cc(Br)ccc1O	none
COc1cccc(C2CC(c3cccc(Br)c3)n3ncnc3N2)c1 (stereo not drawn)	Pf growth 96h 11.7µM
COc1ccc2[nH]c(-c3ccc(C)cc3)cc(=O)c2c1	CHX counter 31.7
O=C(COc1ccccc1)c1cn(CC(=O)N2CCCC2)c2ccccc12	none
COC(=O)[C@H](C)[C@H](CC(C)C)NC(=O)[C@H](C)[C@H](CC(C)C)NC(=O)c1ccccn1	none (no result: Pf growth 96h, Pf growth 48h)
CCOCCn1c(CN2CCc3ccccc3C2)nc2c1c(=O)n(C)c(=O)n2C	Pf growth 96h inconclusive, Pf growth 48h inconclusive
CCOC(=O)C1CCCN(C(=O)C(=O)c2cn(CC(=O)N3CCOCC3)c3ccccc23)C1 (stereo not drawn)	none
COc1ccccc1N1CCN(C(=O)C2CCN(C(=O)c3ccc(C(C)(C)C)cc3)CC2)CC1	Pf growth 48h 4.65µM
CCOC(=O)C1CCN(C(=O)C(=O)c2cn(CC(=O)N3CCCCCC3)c3ccccc23)CC1	Pf growth 96h 10µM, Pf growth 48h 12µM
CC(=O)c1ccc(N2CCN(C(=O)c3ccc(NC(=O)C4CCCO4)cc3)CC2)cc1 (stereo not drawn)	CHX counter 14.2, Pf growth 48h inconclusive
O=C(N/N=C/c1ccc2c(c1)OCO2)c1ccc(Br)o1	CHX counter 81, Shiga toxin inh 139
Cc1ccc(C(C(=O)NC2CCCCC2)N2CCCC2)cc1 (stereo not drawn)	Pf growth 96h inconclusive
C#CCN1c2ccccc2Sc2cccnc21	Pf growth 96h 0.12µM, Pf growth 48h 0.33µM
COC(=O)N/N=C/c1cccc(OC(=O)c2ccc3c(c2)OCO3)c1	none
C=CCn1c(SCC(=O)OC)nc2sc3c(c2c1=O)CCN(C)C3	Pf growth 48h inconclusive
COc1ccc(-c2cc(-c3ccccc3)nc(NN)n2)cc1OC	CHX counter 17, Pf growth 96h inconclusive, Pf growth 48h inconclusive
CCC(=O)Nc1ccc(/C(C)=N\NC(=O)c2ccc(OC)cc2)cc1	Pf growth 96h inconclusive
Cc1ccccc1C(=O)NNC(=O)C1CCN(C(=O)Nc2ccccc2)CC1	none (no result: CHX counter, Shiga toxin inh)
Cn1c(=O)c2c(c3ccccc31)OC(C)(C)CC2	none
CCCCCCCCCCOC(=O)Cn1c(COc2ccccc2)[n+](C)c2ccccc21	Pf growth 96h inconclusive, Pf growth 48h inconclusive
CN(C)S(=O)(=O)c1ccc(NC(=O)COc2ncnc3sccc23)cc1	none
CCOC(=O)Cn1c(=O)oc2cc(S(=O)(=O)NCc3ccccn3)ccc21	Pf growth 96h 11.7µM (no result: Pf growth 48h)
CCCCOC(=O)c1ccc(OC(=O)N2CCOCC2)cc1	CHX counter 28.9
O=C(Cc1ccc(S(=O)(=O)N2CCOCC2)s1)NCC1CCCCC1	none (no result: Pf growth 48h)
Nc1c(O)ccc2c1C(=O)c1ccccc1C2=O	CHX counter 11.8, Pf growth 96h inconclusive
O=C(CCCn1nnnc1CN1CCOCC1)N1CCC(c2ccc(F)cc2)C1 (stereo not drawn)	Pf growth 96h 7.38µM
Cc1cccc(-c2ocnc2C(=O)N2CCN(C(=O)c3cccs3)CC2)c1	none
CCOC(=O)[C@H]1[C@H]2COc3ccccc3[C@@H]2N2C(=O)c3cc(Cl)ccc3NC(=O)[C@@]12C	Pf growth 96h 11.7µM, Pf growth 48h 10.4µM (no result: CHX counter, Shiga toxin inh)
COC(=O)c1cc(NC(=O)CC2NC3CCCCC3NC2=O)cc(C(=O)OC)c1 (stereo not drawn)	none
O=C(NNC(=O)c1cccnc1SCc1cccc([N+](=O)[O-])c1)c1ccccn1	Pf growth 48h 5.2µM
Cc1ccc(Cn2cc(C=O)c(-c3ccc(F)cc3)n2)cc1	CHX counter 23, Shiga toxin inh 31
O=C1CN(C(=O)COC(=O)C2CCN(S(=O)(=O)c3ccccc3C(F)(F)F)CC2)c2ccccc2N1	Pf growth 48h 3.7µM (no result: Pf growth 96h)
CC(Sc1nncs1)C(=O)Nc1ccc2c(c1)OCO2 (stereo not drawn)	CHX counter 10.5
CCC(=O)Nc1cccc(C(=O)Nc2nccs2)c1	none
COc1ccc2cc(C(=O)C3CCCN(C(=O)c4cncs4)C3)ccc2c1 (stereo not drawn)	none
Cn1c(=O)c2c(nc(NCCc3ccccc3)n2Cc2ccc(F)cc2)n(C)c1=O	Pf growth 96h inconclusive, Pf growth 48h 12µM
CCN(CC)CCOCCOC(=O)C1(c2ccccc2)CCCC1	Pf growth 96h 3.38µM, Pf growth 48h 3.01µM (no result: CHX counter, Shiga toxin inh)
C=CCNC(=S)NNC(=O)CC12CC3CC(CC(C3)C1)C2	Pf growth 96h inconclusive
Cc1ccc(C(=O)Nc2ccc3cn[nH]c3c2)cc1S(=O)(=O)N1CCOCC1	CHX counter 21.2, Pf growth 96h inconclusive, Shiga toxin inh 49.2, Pf growth 48h inconclusive
CCCCN1C(=O)C(O)=C(C(C)=O)C1c1ccccc1[N+](=O)[O-] (stereo not drawn)	none
O=C(N/N=C/c1cccs1)c1ccc2c(c1)OCO2	CHX counter 25
CCOC(=O)C1(c2ccccc2)CCN(CCC(=O)Nc2ccc(F)cc2)CC1	Pf growth 96h 9.28µM, Pf growth 48h 13.1µM (no result: CHX counter, Shiga toxin inh)
CCN(CC)CCCN(Cc1cc2cc(OC)c(OC)cc2[nH]c1=O)C(=O)Nc1ccccc1	Pf growth 48h inconclusive (no result: Pf growth 96h)
CS(=O)(=O)c1nc(S(=O)(=O)c2ccc(Cl)cc2)c(NCc2ccccn2)s1	Pf growth 48h inconclusive
C=CCN(c1ccccc1OC)S(=O)(=O)c1cccc(C(=O)OCC(=O)c2c[nH]c3ccccc23)c1	Pf growth 96h 4.65µM, Pf growth 48h inconclusive
CN1CCCN(C(c2ccccc2)c2ccc(Cl)cc2)CC1 (stereo not drawn)	Pf growth 96h 6.7µM, Pf growth 48h 13µM
Cc1cnc(C(=O)Nc2ccc(C)c(S(=O)(=O)N(C)C)c2)cn1	Pf growth 96h inconclusive
Cc1ccccc1OCC(=O)Nc1ccc(N2CCN(C(=O)c3ccco3)CC2)cc1	Pf growth 48h inconclusive
CC/C(=N\Nc1ccnc2cc(Cl)ccc12)c1ccc(O)cc1	Pf growth 96h 1.31µM, Pf growth 48h 1.65µM
Cn1c(SCC(=O)Nc2ccc3c(c2)OCCO3)nnc1C1CC1	Pf growth 96h inconclusive
COc1cccc(CNc2nc3ccccc3n2C)c1O	CHX counter 35 (no result: Shiga toxin inh)
O=C(OCc1cnc(Cl)s1)c1cccc(Cl)c1Cl	CHX counter 14.0
CCN(CC(=O)NCc1cccs1)S(=O)(=O)c1cccc(Br)c1	Pf growth 48h inconclusive (no result: CHX counter, Shiga toxin inh)
COC(=O)c1ccc(/C=N/Nc2nc(-c3ccc(Cl)cc3Cl)cs2)cc1	none
O=C1N(Cc2cccc(Cl)c2)C[C@@H]2C[C@@H](c3c[nH]c4ccccc34)N3CCC[C@@]123	Pf growth 96h inconclusive, Pf growth 48h inconclusive
